# TDP-43 yeast inh: qHTS of TDP-43 Inhibitors. TDP-43 expressing yeast growth rescue, BacTiter-Glo, 24 h. Potency, µM (series often up to 46.1 µM), inactives show at the highest dose growth rescue (activation), usual class: activators. 410,000 tested, 1.8% active; note: potency is the fitted concentration of half-maximal effect; % of control where 0% means no effect; nearly all actives have a fitted effect of over 50% in size
#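 Yeast expressing TDP-43 (pregrown in raffinose, seeded at OD600=0.02 in galactose medium) exposed to compounds 24 hr at 30 deg C. Growth read by BacTiter-Glo luminescence; rescue of toxicity appears as increased signal.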
# FUS yeast rescue: qHTS for Suppressors of FUS Proteinopathy: Primary screen using FUS-linked yeast assay; Potency, µM (series often up to 76.6 µM), hits mostly activators; AID 1347120, 2019; 390,000 tested, 0.24% active; S. cerevisiae FUS-expressing, growth rescue, OD600, 24 h;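 note: potency is the fitted concentration of half-maximal effect; plate controls were DMSO vehicle for no effect and reference control for full effect; nearly all actives have a fitted effect of over 55% in size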
#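 Restored growth of FUS-toxic S. cerevisiae, read as 600 nm absorbance after 24 h at 30C in galactose medium (starting OD 0.005). Controls CP55940 and DMSO.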
# Abeta rescue: qHTS for compounds that reverse cellular toxicity of Amyloid beta (A-beta) peptide in yeast: Primary Screen | yeast expressing A-beta42, growth rescue, OD600, 48 h; response scale: 0% DMSO, 100% iron-clioquinol control | Potency, µM (top dose mostly 46.1 µM), most hits filed as activators | 410,000 tested, 0.063% active | AID 1347071, 2019; note: potency is the fitted concentration of half-maximal effect; nearly all actives have a fitted effect of over 55% in size
#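 Yeast growth medium received pinned compounds, then yeast cells expressing toxic A-beta were added; plates incubated at 30 C for 48 hr. Growth read as absorbance at 600 nm, normalized to DMSO and equimolar FeCl3 plus clioquinol controls.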
# CCT chaperon mod: High-Throughput Screening for Modulators of Cytosolic Chaperonin Activity. activity change, % (test concentration not listed), hits read low. 360,000 tested, 0.3% active. AID 651819, 2012. purified chaperonin ATPase assay, HTRF ADP detection, 30 min; in the data active = activity change below about -30%; note: % is set by controls: 0 for no effect and ±100 for the full control effect
#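 Nucleotide hydrolysis assay: TRiC at 20–40 nM final (set by batch activity) with 10 uM ATP, 30 min at 37 °C, in presence of 76 uM compound. Detection by competitive ADP HTRF, 30 min ambient.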
# aSyn rescue: qHTS of alpha-syn Inhibitors; AID 652106, 2013; Yeast expressing alpha-synuclein, growth rescue, BacTiter-Glo, 24 h; Potency, µM (top dose mostly 46.1 µM), inactives show at the top dose growth rescue (activation), most hits filed as activators; 370,000 tested, 0.14% active; note: potency is the fitted concentration of half-maximal effect; % of control where 0% means no effect; nearly all actives have a fitted effect of over 65% in size
#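 Galactose-induced alpha-syn yeast (OD600=0.02, raffinose-pregrown) + pinned cpd, 24 hr, 30 deg C; growth by BacTiter-Glo luminescence. Growth restoration scores as activation.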
# MmCpn inh: Inhibitors of TCP-1 ring complex (TRiC) of Methanococcus maripaludis (MmCpn): qHTS; purified Mm-Cpn ATPase, ADP Transcreener TR-FRET; 330,000 tested, 0.031% active; Potency, µM (titrated, usually from 76.9 µM), without a hit: at the highest dose activity, negative = inhibition, hits mostly inhibitors; note: potency is the fitted concentration of half-maximal effect; % is set by controls: 0 for no effect and ±100 for the full control effect; nearly all actives have a fitted effect of over 80% in size
#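 Inhibition of chaperonin ATP hydrolysis is measured as reduced ADP production, detected by competitive TR-FRET in which signal falls with ADP. Final enzyme 25 nM and ATP 10 uM, reacted 30 min at 37°C.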
# * = called active by the depositor; i = inactive; ? = inconclusive; · = no result shown; [ ] = remark or other dose. The list is not random: actives were taken first. Their share in the collection is about 2.3%. Unless noted, calls come from the whole dose curve; as a rule, active = well fitted curve in the direction sought with a large enough effect; inconclusive = small, poorly fitted or top-dose-only effect, or another doubt; inactive = no such curve, though single readings can be large; an effect the other way counts as inactive or inconclusive.
SMILES,TDP-43 yeast inh,FUS yeast rescue,Abeta rescue,CCT chaperon mod,aSyn rescue,MmCpn inh
Cc1ccc(C)c(CN2C(=O)N(c3cc(Cl)ccc3C)S(=O)(=O)c3ccccc32)c1,28%,i,i,·,·,·
COc1cc2nc(N3CCOCC3)nc(NC3CCN(Cc4ccccc4)CC3)c2cc1OC,·,·,·,·,9%,·
CN(C)c1ccc(C2C=C(c3ccc(Cl)cc3OC(F)F)Nc3ncnn32)cc1 (stereo not given),-7%,?,i,-3,15%,-7%
Cc1ccc(S(=O)(=O)N2CCN(c3nc(-c4cscn4)nc4ccccc34)CC2)cc1,·,·,·,·,-9%,·
Cc1nn(-c2ccccc2)c(C)c1/C=C/C(=O)OCC(=O)Nc1ccc(C(N)=O)cc1,3%,i,i,0,-4%,1%
CCOC(=O)C1=C(c2ccccc2)Nc2ncnn2C1c1ccc(C(=O)O)cc1 (stereo not given),2%,i,i,0,0%,-1%
CCn1c(Cc2cccs2)nnc1SCC(=O)Nc1ccc2c(c1)OCCO2,·,i,·,·,·,·
CC(=O)Nc1ccc(N/C=C/C(=O)c2ccccc2)cc1,13µM*,i,i,2,12%,0%
CCCCN1C(=O)C(O)(CC(=O)c2ccc(CC)cc2)c2cc(Br)ccc21 (stereo not given),18µM*,i,i,·,·,·
O=[N+]([O-])c1ccc(Nc2nccc(Cl)n2)cc1,5.6µM*,i,i,-1,3%,·
CCOC(=O)c1nnc(-c2cccs2)nc1Oc1ccccc1C(=O)OC,-3%,i,i,-1,11%,0%
Cc1nn(-c2ccccc2)c(Cl)c1CN(C(=O)CCl)c1cccc2ccccc12,18µM*,i,i,-1,9%,-2%
CCn1cc(C(=O)OCC(=O)OC2CC(C)CCC2C(C)C)c(=O)c2ccc(C)nc21 (stereo not given),22µM*,?,i,-1,0%,-3%
COc1ccc(C(=O)CSc2nc(-c3ccccn3)nc(C)c2Cl)cc1,?,i,i,0,-11%,-2%
CCC(=O)N1c2ccccc2[C@@H](N(C(C)=O)c2ccccc2)C[C@H]1C,-6%,?,i,-79*,-1%,-1%
O=C(Nc1ccc(Br)cc1)C1CCCN1S(=O)(=O)c1ccc(F)cc1 (stereo not given),22µM*,i,i,·,·,·
COc1cccc(-c2cnc3c(NC(C)=O)cc(-c4ccc(C(=O)NC5CC5)cc4)cn23)c1,10%,?,i,-35*,7%,·
Cc1ccc(C)c2nc3sc(C(=O)O)cc3cc12,14µM*,i,i,0,-71%,-26%
CC1(OC(=O)C2CCCC2)C(=O)C=C2C=C(c3ccsc3)N(CC3CC3)C=C2C1=O (stereo not given),20%,i,i,-1,1%,-2%
Nc1nc(SCc2ccccc2)sc1C(=O)N1CCCCC1,13µM*,i,i,1,16%,·
CC1CCCC(NC(=O)CSc2ncnc3ccccc23)C1C (stereo not given),14µM*,i,i,3,2%,-2%
CC(C)(C)c1ccc(C(=O)NCCc2csc3nc(-c4ccccc4F)nn23)cc1,35µM*,?,i,·,·,·
Nn1c(SCC(=O)Nc2nccs2)nnc1-c1cc(-c2ccc(F)cc2)n[nH]1,·,i,·,·,·,·
CCN1CCCCC(NC(=O)c2ccc(Cl)cc2Cl)C1=O (stereo not given),·,i,·,·,·,·
COc1cccc(-c2cc(C(=O)NCc3ccccc3)[nH]n2)c1,?,i,i,·,·,·
SMILES,TDP-43 yeast inh,FUS yeast rescue,Abeta rescue,CCT chaperon mod,aSyn rescue,MmCpn inh
Cc1ccc(Cn2cc(CN3[C@H](C)COc4cc(Br)ccc4S3(=O)=O)nn2)cc1,·,i,·,·,·,·
Clc1cccc(-c2nc3ccc(Br)cn3c2Cc2ccccc2)c1,?,i,i,2,-16%,·
CC(=O)Nc1ccc(NC(=O)Cc2sc(-c3cccnc3)nc2-c2ccc(C)cc2)cc1,2%,28µM*,i,-2,-1%,2%
COC(=O)c1ccccc1NC(=O)CCC(=O)N1CCSc2ccccc21,0%,i,i,0,3%,-1%
CC(C)CN1C(=O)C[C@]2(C(=O)N(C)c3ccc(NS(=O)(=O)C4CCCCC4)cc32)C1c1ccccc1 (stereo not given in full),·,i,·,·,·,·
COC[C@H]1CCCN1c1ccc2c(c1)O[C@@H]1CCN(C1)S2(=O)=O,·,i,·,·,·,·
C#Cc1ccc(NC(=O)C2(C)CCN2C(=O)Cc2ccc(C(C)C)cc2)cc1 (stereo not given),35µM*,i,i,-2,13%,·
COC(=O)c1cc(S(=O)(=O)N2CCN(c3cccc(C(F)(F)F)c3)CC2)cn1C,·,i,·,·,·,·
Cc1cccc(N2CCN(C(=O)c3c(C)oc4ncnc(N5CCOCC5)c34)CC2)c1C,20µM*,i,i,·,·,·
O=S(=O)(NCC(c1ccco1)S(=O)(=O)c1cccs1)c1ccc(F)c(C(F)(F)F)c1 (stereo not given),0.89µM*,i,i,·,·,·
O=C1C=C(c2cccc(CO)c2)C[C@@H](c2ccc(Cl)cc2)C1,18µM*,i,i,-2,11%,1%
Cc1nc2ccccn2c1C(=O)CSc1ccccc1Cl,35µM*,i,i[9.22 µM],-2,9%,1%
COc1ccc(C2=CC(=O)C[C@H](c3ccc(F)cc3)C2)c(F)c1F,16µM*,?,i,-1,21%,-5%
COc1ccc(-c2cc(C(=O)N3CCCc4ccccc43)no2)cc1OC,16µM*,?,i,0,-12%,1%
COc1ccc(NC(=O)c2sc(-c3ccccc3)nc2C)c(OC)c1,5%,i,i,-1,-1%,-6%
CCSc1nnc(NC(=O)c2ccccc2C)s1,11µM*,i,i,0,-9%,-5%
CCOc1cc(/C=N/Nc2cc(C)nc(-n3nc(C)cc3C)n2)ccc1O,8%,i,i,-1,-2%,0%
CC(=O)N1CCCN(S(=O)(=O)c2ccc3c(c2)c(=O)n(C)c(=O)n3C)CC1,·,i,·,·,·,·
O=[N+]([O-])c1ccccc1/C=C/c1ccnc2ccccc12,·,·,·,·,3%,·
C[C@@H]1CCN(C2CC2)S(=O)(=O)c2ccc(N3CC[C@@H](O)C3)cc2O1,·,i,·,·,·,·
COc1ccc(CCNC(=O)c2ccc(Cn3c(=O)c4ccccc4n(Cc4cccc(F)c4)c3=O)cc2)cc1OC,26%,?,i,·,·,·
O=C(CCSCc1ccccc1F)N1CCN(c2ccc(F)cc2)CC1,11µM*,i,i,·,·,·
CNc1nc(N)c([N+](=O)[O-])c(Nc2cccc(Br)c2)n1,·,i,·,·,·,·
O=C(NC(=S)NCc1ccccc1)c1ccccc1,-19%[0.397 µM],i,11µM*,-1,-1%,-1%
